Experimental data as given in PubChem BioAssay (NCATS).
Records with an inconclusive call do not appear. Entries that show only a call come without a potency. The source made the active and inactive calls. The call rests on the fitted dose curve; in most records, active means well fitted inhibition curve with a large enough effect; inconclusive means small, poorly fitted or top-dose-only effect; inactive means no such curve, though single readings can be large or run the other way.
Potency means the concentration at half of the fitted maximal effect.

Each molecule was assayed against Rap guanine nucleotide exchange factor 4 (Homo sapiens) (UniProt Q8WZA2) (assay: Confirmatory qHTS for antagonist of cAMP-regulated guanine nucleotide exchange factor 4 (EPAC2) (AID 1645885; further: nearly all actives have a fitted effect of over 25% in size)). Details: EPAC2 Rap1B-BODIPY-GDP exchange fluorescence, biochemical; series mostly up to 12.7 µM.
Chain of Rap guanine nucleotide exchange factor 4 (Homo sapiens) (Q8WZA2 whole entry, looked up): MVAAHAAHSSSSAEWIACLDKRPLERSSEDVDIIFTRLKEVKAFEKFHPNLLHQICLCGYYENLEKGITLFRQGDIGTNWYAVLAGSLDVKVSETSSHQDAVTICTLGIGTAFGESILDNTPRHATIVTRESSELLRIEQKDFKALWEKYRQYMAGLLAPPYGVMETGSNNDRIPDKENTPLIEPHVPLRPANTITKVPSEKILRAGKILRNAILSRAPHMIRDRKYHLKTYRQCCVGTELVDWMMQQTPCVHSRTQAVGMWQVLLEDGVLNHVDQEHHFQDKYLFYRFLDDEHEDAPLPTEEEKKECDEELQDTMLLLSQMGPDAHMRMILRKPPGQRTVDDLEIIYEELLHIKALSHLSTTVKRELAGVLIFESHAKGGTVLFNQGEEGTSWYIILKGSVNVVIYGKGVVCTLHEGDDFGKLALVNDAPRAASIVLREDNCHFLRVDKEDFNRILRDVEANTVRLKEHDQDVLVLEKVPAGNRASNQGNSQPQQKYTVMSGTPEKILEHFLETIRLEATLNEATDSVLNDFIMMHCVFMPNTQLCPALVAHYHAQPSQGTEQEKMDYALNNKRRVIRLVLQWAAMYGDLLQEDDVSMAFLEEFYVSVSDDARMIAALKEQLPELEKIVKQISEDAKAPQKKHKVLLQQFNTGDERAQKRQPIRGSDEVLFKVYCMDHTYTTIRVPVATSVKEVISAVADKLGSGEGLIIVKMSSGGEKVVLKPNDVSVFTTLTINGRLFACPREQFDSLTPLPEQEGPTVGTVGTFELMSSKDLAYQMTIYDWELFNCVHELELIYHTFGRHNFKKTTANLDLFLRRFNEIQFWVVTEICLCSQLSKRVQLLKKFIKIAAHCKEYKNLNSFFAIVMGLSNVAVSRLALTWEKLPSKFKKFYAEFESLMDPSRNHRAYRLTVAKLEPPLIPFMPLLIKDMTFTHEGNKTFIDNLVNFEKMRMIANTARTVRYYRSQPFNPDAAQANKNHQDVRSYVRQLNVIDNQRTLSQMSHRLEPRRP
For Cc1ccc(N=Cc2c(O)c3ccccc3n(C)c2=O)cc1, the Potency was “inactive”. In the case of CCOC(=O)C1=CN(Cc2cccc(F)c2)S(=O)(=O)NC1c1ccc(Br)cc1F (stereo unspecified), the Potency is reported as “inactive”. For N#C/C(=C/C1=C(N2CCOCC2)C(=C/c2cccc([N+](=O)[O-])c2)/CC1)C(=O)Nc1ccccc1F, the Potency was “inactive”. In the case of Cc1ccc(C)c(-c2ccc(=O)n(Cc3c(F)cccc3Cl)n2)c1, the Potency is reported as “inactive”. In the case of CCCCc1ccc(NS(=O)(=O)c2cc3c4c(c2)CC(=O)N4CCC3)cc1, the Potency is reported as “inactive”. In the case of C/C(=N\NC(=O)c1ccc(O)cc1)c1cccc(NC(=O)c2ccc(Cl)cc2)c1, the Potency is reported as “inactive”. Cc1cccc(S(=O)(=O)Nc2ccc(S(=O)(=O)Nc3nccs3)cc2)c1 was tested, and the Potency was 75.7 µM (active). For COc1ccc(CC(=O)NCc2ccc3c(c2)CCN3C(=O)c2ccc(Cl)cc2)cc1OC, the Potency was “inactive”. NC(=O)C1CCN(C(=O)c2ccc3c(=O)n(Cc4cccc(Br)c4)c(=S)[nH]c3c2)CC1 was tested, and the Potency was “inactive”. With O=C1C=C(Nc2cccc3cccnc23)c2ccccc2C1=O the Potency was “inactive”. In the case of O=C(COC(=O)C1(c2ccc(Cl)cc2)CCCC1)NCc1ccco1, the Potency is reported as 75.7 µM (active). For Cc1ccc(/C=C(\C#N)C(=O)Nc2cccc3ncccc23)o1, the Potency was “inactive”. For O=C(CSc1nc(O)cc(=O)n1-c1ccccc1)Nc1nc2ccccc2s1, the Potency was “inactive”. With O=C(NCCCN1CCOCC1)c1ccc2c(c1)N(Cc1cccc(Cl)c1)C(=O)c1ccccc1S2 the Potency was “inactive”. For CCOC(=O)Cc1cc(=O)n2[nH]c(-c3ccccc3)c(-c3ccccc3)c2n1, the Potency was “inactive”. With CCC(=O)NC(c1ccc(OC)cc1)c1c(O)ccc2ccccc12 (stereo unspecified) the Potency was “inactive”.
